In PubChem BioAssay:
Inconclusive results are not listed. Active and inactive are the calls of the source. Unless noted, no rule for the calls is given here.

Assays:
[1] = rapamycin-like changes in RPL19A-GFP expression – cell-based, S. cerevisiae, multiplex flow cytometry, primary screen (AID 1862; in the data active = percent of DMSO control GFP below about 86%;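 also: lower values mimic rapamycin by blocking the RPL19A rise seen in DMSO cells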); details: S. cerevisiae RPL19A-GFP strain, flow cytometry fluorescence, 3 h; at 10 µM; stronger effect = lower value
[2] = TOR pathway GLN3 branch reporter MEP2-GFP changes – S. cerevisiae, multiplex flow cytometry, primary screen (AID 1867;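 active = GFP response, as percent of the DMSO control, above the screen-wide mean plus 3 SD, about 139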;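 also: median GFP channel fluorescence of barcode-gated MEP2-GFP cells measured by flow cytometry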); details: S. cerevisiae MEP2-GFP strain, 3 h, at 10 µM, stronger effect = higher value
[3] = TOR pathway RTG branch CIT2 reporter changes – S. cerevisiae, GFP fusion, multiplex flow cytometry, primary screen (AID 1870;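 active = percent response above a set limit, the screen-wide mean plus 3 SD, cut at about 130% in these data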;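 also: barcoded CIT2-GFP strain pooled with four other GFP strains with rapamycin as positive control; median GFP fluorescence per well over plate mean of DMSO wells so 100% = DMSO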); details: S. cerevisiae CIT2-GFP expression, 3 h, at 10 µM, stronger effect = higher value
[4] = TOR pathway LAP4-GFP level changes – S. cerevisiae, multiplex flow cytometry, primary screen (AID 1873;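 active = GFP signal, as percent of the solvent control, above the screen mean plus 3 SD, about 149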); details: S. cerevisiae LAP4-GFP expression, 3 h, at 10 µM, stronger effect = higher value
[5] = yeast AGP1-GFP level changes, GLN3 branch – cell-based, multiplex flow cytometry, S. cerevisiae, primary screen (AID 1887;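 active = GFP signal above the screen-wide mean plus 3 SD, that is over about 124.5% of the solvent control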;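 also: AGP1-GFP fusion strain of S. cerevisiae within a five-strain barcoded multiplex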); details: 3 h, at 10 µM, stronger effect = higher value
[6] = reduced mouse 2C T cell binding to pMHC/ICAM-1 vesicles – MLPCN validation set, flow cytometry, LFA-1/ICAM-1 modulator project, pilot screen (AID 2523;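 active = response below a set limit, under 55% cells CD8-positive and vesicle-bound, and CD8 cells' 90th-percentile brightness under 279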;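 as to vesicle binding response: mean PE anti-B7-1 fluorescence of CD8+ cells relative to row control; 100% = QL9-loaded vesicles with DMSO vehicle in the same plate row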); details: 2C mouse CD8+ T cells, at 7 µM, stronger effect = lower value; double positive events: measured here: CD8+/vesicle+ event percentage
[7] = target: Integrin beta-1 (Homo sapiens) + Integrin alpha-4 (Homo sapiens) (UniProt P13612+P05556); assay: alpha4beta1 integrin LIBS antibody binding reduction – U937 cells, HUTS-21 mAb, flow cytometry, validation set, VLA-4 allosteric modulator project, pilot screen (AID 2674;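 active = inhibition above 50%, about 3 SD of the validation set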;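 also: antibody binding induced by the VLA-4 ligand LDV present at three times its Kd; 0% = LDV ligand with antibody and no compound and 100% = antibody without LDV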); details: HUTS-21 LIBS mAb binding, at 6.7 µM, stronger effect = higher value
[8] = calorie-restriction mimetic ROS inhibitors, yeast – validation compound set, pilot screen (AID 2706;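 active = superoxide response below 65% of plate, a cut near 3 SD across the whole screen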;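 also: yeast exposed to compound for one week at 30 degrees C before staining; 100% = mean of all compound wells on the same plate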); details: S. cerevisiae aging, superoxide DHE fluorescence; at 10 µM; stronger effect = lower value
[9] = target: Beta-adrenergic receptor kinase 1 (Homo sapiens) (UniProt P25098); assay: GRK2 binders displacing RNA aptamer, biochemical, validation, human GRK2, bead flow cytometry (AID 488806;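 active = aptamer binding inhibition above 30%, about 3 SD of noise from non-fluorescent compounds; inactive = inhibition at or below 30%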); details: bead-bound GRK2, FAM-aptamer displacement, at 10 µM, stronger effect = higher value
[10] = target: Beta-2 adrenergic receptor (Homo sapiens) (UniProt P07550); assay: agonist-induced loss of surface beta2AR – cell-based, FAP fluorogen, flow cytometry, validation set, pilot screen (AID 504459;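 active = percent response above 42, roughly 3 SD of non-fluorescent test compounds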;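 also: agonist-driven loss of surface beta2AR via internalization measured by FAP dye flow cytometry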); details: Am2.2-beta2AR cells, at 10 µM, stronger effect = higher value
[11] = target: AP-2 complex subunit beta (Homo sapiens) (UniProt P63010); assay: beta-arrestin/AP2 interaction blockers – biochemical, validation set, GST-AP2 beads, flow cytometry, pilot screen (AID 504541;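 active = inhibition above 54%, about 3 SD of non-fluorescent compounds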;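 also: AP2 carries R879A mutation and is captured from E. coli lysate; bead-bound FITC arrestin peptide fluorescence measuring arrestin peptide binding to AP2; 0% = DMSO wells and 100% = excess unlabeled arrestin peptide control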); details: FITC arrestin peptide, at 10 µM, stronger effect = higher value
[12] = cytosolic pH regulators acting via V-ATPase – S. cerevisiae, pHLuorin, HTS validation (AID 504600; in the data active = response above about 15%;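 also: plate controls were DMSO for no effect and reference compound for full effect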); details: V-ATPase proton transport, at 10 µM, stronger effect = higher value
[13] = system: anti-desmoglein-3 scFv antibody binding to human DSG3; assay: blockers of pathogenic pemphigus antibody–desmoglein-3 binding – biochemical, validation compound set, bead-based, flow cytometry, pilot screen (AID 588368;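 active = binding below the plate cutoff, the plate median minus 3 SD, with a reading above zero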;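 also: signal is the median channel fluorescence of bead-bound GFP antibody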); details: Protein G beads, DSG3-Fc, scFv-GFP binding, at 10 µM, stronger effect = lower value
[14] = system: Botulinum neurotoxin type F light chain protease (Clostridium botulinum); assay: Clostridium botulinum type F light chain protease inhibitors, microsphere substrate cleavage, validation (AID 588459); details: multiplex microsphere protease substrate cleavage assay, flow cytometry; at 10 µM; stronger effect = higher value
[15] = target: Botulinum neurotoxin type A (Clostridium botulinum) (UniProt P0DPI0); assay: BoNT/A light chain protease inhibitors, biochemical, multiplex microsphere flow cytometry, validation set (AID 588460); details: at 10 µM, stronger effect = higher value
[16] = target: Lethal factor (Bacillus anthracis) (UniProt P15917); assay: Bacillus anthracis lethal factor inhibition, microsphere flow cytometry protease assay, validation at 10 µM (AID 588461); details: multiplex microsphere protease cleavage assay, stronger effect = higher value
[17] = Nile Red efflux blockade in pump-expressing yeast – validation compound set, multiplex, phenotypic, pilot screen (AID 588506;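 active = efflux inhibition above 0.42, the validation set average plus 4 SD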;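 also: Nile Red retained in cells so higher fluorescence means more efflux inhibition; 0 = negative control wells and 1 = enniatin B 25 µM full block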); details: S. cerevisiae pump-expressing triplex, Nile Red efflux flow cytometry; at 10 µM; stronger effect = higher value
[18] = target: ATP-binding cassette sub-family B member 6 (Homo sapiens) (UniProt Q9NP58); assay: blockers of ABCB6-driven porphyrin uptake – K562-ABCB6 cells, flow cytometry, validation set, pilot screen (AID 588550;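 active = inhibition above the screen-wide mean plus 3 SD, about 51%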;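 also: 0% = DMSO wells and 100% = benzethonium chloride 70 µM positive control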); details: K562-ABCB6 porphyrin accumulation, 1 h, at 10 µM, stronger effect = higher value
[19] = AML differentiation inducers, ER-HoxA9 marrow cells – cell-based, GFP/MAC1 double positive, flow cytometry, validation set, primary screen (AID 588685;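 active = differentiation response of at least 50%, scaled between solvent and reference control, from cells with both markers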;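 also: compound exposure lasts four days before antibody staining and flow analysis; 0% = DMSO wells and 100% = 5 µM fulvestrant positive control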); details: stronger effect = higher value

Beta-2 adrenergic receptor (Homo sapiens), sequence (P07550 whole entry, looked up): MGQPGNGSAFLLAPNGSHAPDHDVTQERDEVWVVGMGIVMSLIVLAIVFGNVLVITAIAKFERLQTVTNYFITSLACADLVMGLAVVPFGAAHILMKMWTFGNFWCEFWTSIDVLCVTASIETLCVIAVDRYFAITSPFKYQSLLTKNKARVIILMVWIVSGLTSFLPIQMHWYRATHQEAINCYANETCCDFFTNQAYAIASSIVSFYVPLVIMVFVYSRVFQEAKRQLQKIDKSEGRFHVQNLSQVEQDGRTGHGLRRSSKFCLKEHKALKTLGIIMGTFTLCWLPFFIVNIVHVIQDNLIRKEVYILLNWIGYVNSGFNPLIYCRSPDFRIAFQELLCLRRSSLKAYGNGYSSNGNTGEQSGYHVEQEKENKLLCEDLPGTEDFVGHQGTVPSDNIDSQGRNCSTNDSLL
Beta-adrenergic receptor kinase 1 (Homo sapiens), sequence (P25098 whole entry, looked up): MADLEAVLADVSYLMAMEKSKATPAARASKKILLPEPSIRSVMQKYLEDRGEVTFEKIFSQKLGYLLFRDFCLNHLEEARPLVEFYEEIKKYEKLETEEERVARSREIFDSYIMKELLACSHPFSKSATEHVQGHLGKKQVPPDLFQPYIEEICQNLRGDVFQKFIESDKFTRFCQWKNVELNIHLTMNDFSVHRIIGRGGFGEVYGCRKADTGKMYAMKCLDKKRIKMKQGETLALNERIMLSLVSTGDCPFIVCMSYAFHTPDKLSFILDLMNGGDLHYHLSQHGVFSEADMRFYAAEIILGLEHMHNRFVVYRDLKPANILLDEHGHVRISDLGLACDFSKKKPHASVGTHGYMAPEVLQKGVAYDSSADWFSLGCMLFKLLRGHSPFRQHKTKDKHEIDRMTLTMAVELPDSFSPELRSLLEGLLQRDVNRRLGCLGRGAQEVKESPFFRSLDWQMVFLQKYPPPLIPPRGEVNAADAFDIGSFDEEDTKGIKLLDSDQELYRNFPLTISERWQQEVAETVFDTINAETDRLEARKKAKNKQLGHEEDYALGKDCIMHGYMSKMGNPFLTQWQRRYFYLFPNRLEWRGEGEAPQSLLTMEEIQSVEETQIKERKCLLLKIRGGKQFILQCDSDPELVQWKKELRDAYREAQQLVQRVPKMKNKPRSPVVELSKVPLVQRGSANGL
AP-2 complex subunit beta (Homo sapiens), sequence (P63010 whole entry, looked up, one chain of several): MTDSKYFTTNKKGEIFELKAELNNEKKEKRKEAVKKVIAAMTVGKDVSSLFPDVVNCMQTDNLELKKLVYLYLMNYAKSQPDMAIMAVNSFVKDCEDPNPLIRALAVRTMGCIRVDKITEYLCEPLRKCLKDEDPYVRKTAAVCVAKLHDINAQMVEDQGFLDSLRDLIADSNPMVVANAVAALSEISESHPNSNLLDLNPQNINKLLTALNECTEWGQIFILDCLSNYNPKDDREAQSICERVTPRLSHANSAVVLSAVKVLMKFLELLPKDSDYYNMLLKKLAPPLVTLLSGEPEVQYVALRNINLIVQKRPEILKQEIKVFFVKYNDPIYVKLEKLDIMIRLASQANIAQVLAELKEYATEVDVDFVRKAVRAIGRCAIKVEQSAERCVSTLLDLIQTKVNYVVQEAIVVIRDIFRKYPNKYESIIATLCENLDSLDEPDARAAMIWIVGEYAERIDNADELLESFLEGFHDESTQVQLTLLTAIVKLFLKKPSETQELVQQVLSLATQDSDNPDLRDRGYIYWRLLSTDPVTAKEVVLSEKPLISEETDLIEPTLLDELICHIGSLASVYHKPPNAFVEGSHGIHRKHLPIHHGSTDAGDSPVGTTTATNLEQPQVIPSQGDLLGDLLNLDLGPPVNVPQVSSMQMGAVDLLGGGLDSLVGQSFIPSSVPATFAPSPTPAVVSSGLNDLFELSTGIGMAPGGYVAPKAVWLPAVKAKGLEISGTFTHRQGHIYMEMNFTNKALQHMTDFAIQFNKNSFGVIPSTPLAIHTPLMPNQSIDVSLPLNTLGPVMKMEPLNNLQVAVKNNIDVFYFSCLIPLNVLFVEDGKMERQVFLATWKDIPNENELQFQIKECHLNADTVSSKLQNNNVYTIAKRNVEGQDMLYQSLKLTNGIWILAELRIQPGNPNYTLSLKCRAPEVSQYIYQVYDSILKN
Botulinum neurotoxin type A (Clostridium botulinum), sequence (P0DPI0 whole entry, looked up): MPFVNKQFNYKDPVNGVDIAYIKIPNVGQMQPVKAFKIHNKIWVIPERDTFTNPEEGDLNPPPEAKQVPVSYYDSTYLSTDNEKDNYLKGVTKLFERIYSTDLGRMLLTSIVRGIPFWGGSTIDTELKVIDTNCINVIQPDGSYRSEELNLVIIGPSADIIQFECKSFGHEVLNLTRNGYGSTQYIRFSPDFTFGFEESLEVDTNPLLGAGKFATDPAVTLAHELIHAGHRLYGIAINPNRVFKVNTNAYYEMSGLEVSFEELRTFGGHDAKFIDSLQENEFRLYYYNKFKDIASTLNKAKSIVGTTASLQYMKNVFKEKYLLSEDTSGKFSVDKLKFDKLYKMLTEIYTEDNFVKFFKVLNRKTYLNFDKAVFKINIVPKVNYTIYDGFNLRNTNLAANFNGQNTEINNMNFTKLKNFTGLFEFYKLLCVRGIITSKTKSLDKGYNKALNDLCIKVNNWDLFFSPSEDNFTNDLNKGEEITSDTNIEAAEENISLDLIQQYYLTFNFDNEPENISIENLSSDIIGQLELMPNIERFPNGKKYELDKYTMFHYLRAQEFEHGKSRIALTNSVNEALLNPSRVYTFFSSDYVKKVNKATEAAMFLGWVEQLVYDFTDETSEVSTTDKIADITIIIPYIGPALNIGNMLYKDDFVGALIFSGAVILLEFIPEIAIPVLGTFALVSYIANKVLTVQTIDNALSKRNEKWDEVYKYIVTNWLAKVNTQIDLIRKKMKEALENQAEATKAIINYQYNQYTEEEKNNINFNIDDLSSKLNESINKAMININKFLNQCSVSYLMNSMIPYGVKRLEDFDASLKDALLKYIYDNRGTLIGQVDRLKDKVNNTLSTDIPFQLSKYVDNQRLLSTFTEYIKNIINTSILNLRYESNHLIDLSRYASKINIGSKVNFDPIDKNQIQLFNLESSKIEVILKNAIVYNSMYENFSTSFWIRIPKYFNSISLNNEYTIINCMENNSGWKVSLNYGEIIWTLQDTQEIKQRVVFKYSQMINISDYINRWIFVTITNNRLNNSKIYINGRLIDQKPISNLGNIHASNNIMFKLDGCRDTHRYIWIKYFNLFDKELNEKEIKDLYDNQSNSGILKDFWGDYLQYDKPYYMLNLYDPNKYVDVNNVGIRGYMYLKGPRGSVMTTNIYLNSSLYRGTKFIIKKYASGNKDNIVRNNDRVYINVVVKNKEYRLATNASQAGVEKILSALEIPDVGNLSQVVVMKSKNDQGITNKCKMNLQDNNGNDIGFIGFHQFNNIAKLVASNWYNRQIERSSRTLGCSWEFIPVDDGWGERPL
Lethal factor (Bacillus anthracis), sequence (P15917 whole entry, looked up): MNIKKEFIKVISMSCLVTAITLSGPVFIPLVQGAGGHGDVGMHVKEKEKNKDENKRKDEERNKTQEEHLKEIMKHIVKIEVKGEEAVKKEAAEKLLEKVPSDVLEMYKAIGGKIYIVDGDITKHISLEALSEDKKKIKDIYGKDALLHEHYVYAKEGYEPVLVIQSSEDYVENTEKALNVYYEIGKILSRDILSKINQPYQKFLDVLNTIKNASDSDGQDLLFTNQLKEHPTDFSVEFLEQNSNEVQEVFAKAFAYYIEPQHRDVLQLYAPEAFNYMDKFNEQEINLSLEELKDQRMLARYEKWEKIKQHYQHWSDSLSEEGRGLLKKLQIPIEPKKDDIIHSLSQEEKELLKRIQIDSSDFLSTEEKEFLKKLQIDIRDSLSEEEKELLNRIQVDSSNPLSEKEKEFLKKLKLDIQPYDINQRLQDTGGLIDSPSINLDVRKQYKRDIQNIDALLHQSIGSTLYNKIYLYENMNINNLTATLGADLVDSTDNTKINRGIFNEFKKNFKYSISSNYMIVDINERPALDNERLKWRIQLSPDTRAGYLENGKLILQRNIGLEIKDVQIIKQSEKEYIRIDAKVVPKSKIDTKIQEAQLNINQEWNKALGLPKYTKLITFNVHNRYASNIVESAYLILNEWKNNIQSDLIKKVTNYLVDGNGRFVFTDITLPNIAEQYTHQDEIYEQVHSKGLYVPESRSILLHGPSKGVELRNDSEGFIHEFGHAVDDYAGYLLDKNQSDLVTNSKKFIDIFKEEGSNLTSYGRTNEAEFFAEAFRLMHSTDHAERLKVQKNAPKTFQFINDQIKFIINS
ATP-binding cassette sub-family B member 6 (Homo sapiens), sequence (Q9NP58 whole entry, looked up): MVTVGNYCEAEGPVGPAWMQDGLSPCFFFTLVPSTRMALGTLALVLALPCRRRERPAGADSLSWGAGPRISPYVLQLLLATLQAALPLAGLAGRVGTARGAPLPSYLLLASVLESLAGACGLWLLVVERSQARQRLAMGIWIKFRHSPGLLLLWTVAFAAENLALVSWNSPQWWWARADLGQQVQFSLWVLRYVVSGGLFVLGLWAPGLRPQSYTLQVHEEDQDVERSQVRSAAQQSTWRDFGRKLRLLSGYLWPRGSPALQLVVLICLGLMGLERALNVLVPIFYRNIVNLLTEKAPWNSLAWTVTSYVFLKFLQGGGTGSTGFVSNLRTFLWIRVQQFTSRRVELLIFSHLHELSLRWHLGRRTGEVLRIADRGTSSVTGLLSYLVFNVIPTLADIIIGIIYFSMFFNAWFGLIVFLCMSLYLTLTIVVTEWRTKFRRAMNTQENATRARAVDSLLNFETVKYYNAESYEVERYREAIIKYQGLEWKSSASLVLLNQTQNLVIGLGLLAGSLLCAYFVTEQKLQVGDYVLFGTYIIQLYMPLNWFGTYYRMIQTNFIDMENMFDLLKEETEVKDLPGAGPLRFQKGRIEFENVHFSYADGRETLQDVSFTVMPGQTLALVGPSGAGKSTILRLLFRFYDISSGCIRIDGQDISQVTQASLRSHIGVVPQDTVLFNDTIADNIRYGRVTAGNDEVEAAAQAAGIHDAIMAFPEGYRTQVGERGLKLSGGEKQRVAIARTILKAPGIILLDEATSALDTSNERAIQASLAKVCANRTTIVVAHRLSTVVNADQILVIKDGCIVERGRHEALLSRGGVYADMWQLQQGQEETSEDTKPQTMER

OC(c1ccccc1)(c1ccccc1)C1CCNCC1
73.3%: double positive events [6]
inactive: percent of DMSO control GFP [1] 99.4% | GFP response vs DMSO [2] 110% | percent response of DMSO control [3] 104% | GFP response vs DMSO [4] 85.3% | GFP response, % of DMSO [5] 103% | vesicle binding response [6] 322% | inhibition [7] -5.18% | superoxide response (% of plate) [8] 94.6% | aptamer binding inhibition [9] 12% | response [10] 6.3% | inhibition [11] 2.73% | response [12] 10.3% | binding (% of control) [13] 106% | inhibition [14] 4.1% | inhibition [15] 1.1% | inhibition [16] 4.1% | efflux inhibition (fraction of control) [17] 0.05 | inhibition [18] 12% | differentiation response [19] 2.46%

[N-]=[N+]=CC(=O)OC[C@H](N)C(=O)O
64.4%: double positive events [6]
inactive: percent of DMSO control GFP [1] 102% | GFP response vs DMSO [2] 102% | percent response of DMSO control [3] 100% | GFP response vs DMSO [4] 109% | GFP response, % of DMSO [5] 110% | vesicle binding response [6] 133% | inhibition [7] 12.5% | superoxide response (% of plate) [8] 97.4% | aptamer binding inhibition [9] 5% | response [10] -13% | inhibition [11] 4.06% | response [12] 2.12% | binding (% of control) [13] 92.8% | inhibition [14] 2.7% | inhibition [15] 1.2% | inhibition [16] 2.3% | efflux inhibition (fraction of control) [17] -0.13 | inhibition [18] 5% | differentiation response [19] 0.92%

CC(=O)OC1C2CCC1C(N1CCCC1)CC2 (stereo not given)
inactive: percent of DMSO control GFP [1] 98.7% | GFP response vs DMSO [2] 106% | percent response of DMSO control [3] 97.7% | GFP response vs DMSO [4] 104% | GFP response, % of DMSO [5] 115% | vesicle binding response [6] 162% | inhibition [7] 9.1% | superoxide response (% of plate) [8] 91.4% | aptamer binding inhibition [9] 0% | response [10] -10.9% | inhibition [11] -16% | response [12] -1.91% | binding (% of control) [13] 103% | inhibition [14] -2.3% | inhibition [15] -0.8% | inhibition [16] -5.2% | efflux inhibition (fraction of control) [17] -0.04 | inhibition [18] 3% | differentiation response [19] -12.9%
67.3%: double positive events [6]

O=c1[nH]c2ccccc2n1C1CCN(CCCC(c2ccc(F)cc2)c2ccc(F)cc2)CC1
56.5%: double positive events [6]
inactive: percent of DMSO control GFP [1] 97.1% | GFP response vs DMSO [2] 107% | percent response of DMSO control [3] 103% | GFP response vs DMSO [4] 130% | GFP response, % of DMSO [5] 120% | vesicle binding response [6] 184% | inhibition [7] 41.5% | superoxide response (% of plate) [8] 88.4% | aptamer binding inhibition [9] -13% | inhibition [11] -9.19% | binding (% of control) [13] 114% | inhibition [14] -2.3% | inhibition [15] -1.7% | inhibition [16] -3% | efflux inhibition (fraction of control) [17] 0.12 | inhibition [18] 6% | differentiation response [19] 13.7%
active: response [10] 67.3% | response [12] 73.1%

COc1cc2c3cc1Oc1cc(ccc1O)C[C@@H]1c4c(cc(OC)c(O)c4Oc4ccc(cc4)C[C@H]3N(C)CC2)CCN1C
inactive: percent of DMSO control GFP [1] 88.2% | GFP response vs DMSO [2] 125% | percent response of DMSO control [3] 107% | GFP response vs DMSO [4] 81.4% | GFP response, % of DMSO [5] 90.5% | vesicle binding response [6] 214% | inhibition [7] 7.43% | superoxide response (% of plate) [8] 92.4% | aptamer binding inhibition [9] 2% | response [10] 17.5% | inhibition [11] 19.2% | response [12] 1.91% | binding (% of control) [13] 105% | inhibition [14] -3.1% | inhibition [15] -3% | inhibition [16] -7.1% | efflux inhibition (fraction of control) [17] 0.05 | inhibition [18] 10% | differentiation response [19] -3.28%
56.5%: double positive events [6]

CC12CC[C@H]3[C@@H](CCC4(O)C[C@H](O)CCC34/C=N/NC(=O)Cc3ccccc3)C1(O)CCC2C1=CC(=O)OC1 (stereo not given in full)
inactive: percent of DMSO control GFP [1] 103% | GFP response vs DMSO [2] 101% | percent response of DMSO control [3] 115% | GFP response vs DMSO [4] 92% | GFP response, % of DMSO [5] 107% | vesicle binding response [6] 204% | inhibition [7] 1.62% | superoxide response (% of plate) [8] 111% | aptamer binding inhibition [9] 1% | response [10] -5.5% | inhibition [11] -3.69% | response [12] 1.22% | binding (% of control) [13] 95% | inhibition [14] 3.5% | inhibition [15] -0.2% | inhibition [16] 3.2% | efflux inhibition (fraction of control) [17] 0.08 | inhibition [18] 5% | differentiation response [19] 0.24%
65.3%: double positive events [6]

O=c1cccc2n1C[C@H]1C[C@@H]2CN2CCCC[C@@H]12
61.7%: double positive events [6]
inactive: percent of DMSO control GFP [1] 97.6% | GFP response vs DMSO [2] 111% | percent response of DMSO control [3] 94.8% | GFP response vs DMSO [4] 118% | GFP response, % of DMSO [5] 98.1% | vesicle binding response [6] 124% | inhibition [7] -9.98% | superoxide response (% of plate) [8] 100% | aptamer binding inhibition [9] -2% | response [10] 2.05% | inhibition [11] -2.4% | response [12] -3.47% | binding (% of control) [13] 101% | inhibition [14] -0.6% | inhibition [15] -0.2% | inhibition [16] -7.3% | efflux inhibition (fraction of control) [17] -0.03 | inhibition [18] 4% | differentiation response [19] -24.8%
